Assay results as given in PubChem BioAssay AID1159580 (chemical genetic matrix, 2015).
The whole screen tested about 5,500 compounds, of which about 2,000 (36%) were called active. Roughly 18% stayed inconclusive and do not appear here. The list shows a part of the results. A number with no mark means an inactive call. No stated cut-off is given here; in the data, active means normalized growth mostly below about 0.91 (no sharp cut-off); inconclusive means no clear call, values can overlap the other calls; inactive means mostly above about 0.92.

Assay: chemical genetic growth profiling, strain panel (AID 1159580);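 further: tested at 20 µM; growth read once vehicle control cultures reached saturation at 30 °C; 1 = growth at the plate median or of vehicle wells; lower values mean less growth of the strain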
Conditions: S. cerevisiae deletion strains, growth OD

Structure (SMILES): CCCCCCCC/C=C\CCCCCCCC(=O)NCCc1ccc(O)c(O)c1
- normalized growth (locus YAL040C, strain CLN3, active compounds read low): 1.01
- normalized growth (locus YCL061C, strain MRC1 (second series), active compounds read low): 0.987
- normalized growth (locus YDR363W, strain ESC2, active compounds read low): 0.981
- normalized growth (locus YER002W, strain NOP16, active compounds read low): 1
- normalized growth (locus YGR229C, strain SMI1, active compounds read low): 0.811 (active)
- normalized growth (locus YMR307W, strain GAS1, active compounds read low): 0.987
- normalized growth (locus YNL153C, strain GIM3, active compounds read low): 0.811 (active)
- normalized growth (locus YNL175C, strain NOP13, active compounds read low): 0.999
- normalized growth (locus YNL197C, strain WHI3, active compounds read low): 0.987
- normalized growth (locus YNL224C, strain SQS1, active compounds read low): 1.02
- normalized growth (locus YOR083W, strain WHI5 (second series), active compounds read low): 0.876
- normalized growth (locus YPL055C, strain LGE1, active compounds read low): 1
- normalized growth (locus YPL241C, strain CIN2, active compounds read low): 0.993
